Percent Effect data for eleven compounds are collected here from ChEMBL document CHEMBL3988442, “University of Dundee, Small-Polar-MMV Screening Library” (2021).

For some of these results: Results with a measured potency or affinity are listed apart.

Holding throughout (set-up): scale not given: direction of the effect not stated beside the values
Assay [1] concerns the target Protein translocase subunit SecA (Escherichia coli (strain K12)) (UniProt P10408). Briefly: Assay to Identify E. coli SecA ATPase Inhibitors. Type of assay: functional. The conditions noted are these: 30 µM.
In assay [2] the target is T1, Ubiquitin-activating enzyme e1, putative (Leishmania donovani (strain BPK282A1)) (UniProt E9BSI1).
T1 sequence (whole entry): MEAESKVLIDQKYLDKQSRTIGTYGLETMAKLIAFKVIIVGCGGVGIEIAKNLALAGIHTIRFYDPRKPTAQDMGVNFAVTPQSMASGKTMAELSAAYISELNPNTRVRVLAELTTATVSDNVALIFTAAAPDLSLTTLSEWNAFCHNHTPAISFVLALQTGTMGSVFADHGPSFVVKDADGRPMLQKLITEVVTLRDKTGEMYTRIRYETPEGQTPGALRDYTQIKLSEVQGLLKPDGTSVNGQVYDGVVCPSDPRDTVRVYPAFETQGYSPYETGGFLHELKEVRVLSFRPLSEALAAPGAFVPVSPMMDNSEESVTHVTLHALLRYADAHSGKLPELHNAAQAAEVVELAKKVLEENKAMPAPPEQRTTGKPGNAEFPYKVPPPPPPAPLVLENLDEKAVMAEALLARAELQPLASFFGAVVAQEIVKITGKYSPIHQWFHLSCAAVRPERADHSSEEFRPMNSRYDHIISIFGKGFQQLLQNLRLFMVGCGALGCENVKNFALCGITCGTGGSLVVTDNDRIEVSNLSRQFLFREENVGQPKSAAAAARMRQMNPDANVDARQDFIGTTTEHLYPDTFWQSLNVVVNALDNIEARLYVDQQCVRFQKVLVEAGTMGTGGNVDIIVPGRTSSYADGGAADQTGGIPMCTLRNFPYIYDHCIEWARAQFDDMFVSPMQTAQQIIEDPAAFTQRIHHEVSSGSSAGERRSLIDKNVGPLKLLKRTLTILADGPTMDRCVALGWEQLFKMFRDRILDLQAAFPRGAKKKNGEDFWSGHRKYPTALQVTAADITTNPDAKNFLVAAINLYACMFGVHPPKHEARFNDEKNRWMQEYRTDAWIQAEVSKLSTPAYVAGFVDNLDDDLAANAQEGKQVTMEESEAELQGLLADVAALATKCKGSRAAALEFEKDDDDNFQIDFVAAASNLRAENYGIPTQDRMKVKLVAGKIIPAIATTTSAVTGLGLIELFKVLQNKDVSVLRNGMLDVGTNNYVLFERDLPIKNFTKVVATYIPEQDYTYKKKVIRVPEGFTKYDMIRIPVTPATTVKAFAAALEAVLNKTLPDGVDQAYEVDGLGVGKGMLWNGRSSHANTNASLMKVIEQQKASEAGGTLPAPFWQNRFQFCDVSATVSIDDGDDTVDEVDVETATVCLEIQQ
Briefly: Leishmania donovani Ubiquitin Activating Enzyme (LdE1). The conditions noted are these: 30 µM. Type of assay: functional.

The target of assay [3] is AMP-activated protein kinase, AMPK (Homo sapiens) (UniProt P54646+O43741+P54619+Q9UGJ0+Q9Y478+Q13131+Q9UGI9). Kind of assay: AMP-dependent Kinase enzyme assay. An in vitro enzyme assay that detects ADP turnover that is directly proportional to AMPK activity. This uses naive AMPK that is activated during the assay with MK-8722. The conditions noted are these: 30 µM. Type of assay: functional.

Assay [4] addresses Sialic acid-binding Ig-like lectin 9 (Homo sapiens) (UniProt Q9Y336). Briefly: Hs-Siglec9 ALPHAscreen SOP 20170721. The conditions noted are these: 10 µM. For orientation: In Alpha technology, singlet oxygen from a donor bead excites a nearby acceptor bead.
In assay [5] the test system is Trypanosoma cruzi. Kind of assay: Trypanosoma cruzi phosphomannomutase and mannose-1-phosphate guanylyltransferase assay. The conditions noted are these: 10 µM. Type of assay: functional.
Assay [6] deals with T2, Arginase-2, mitochondrial (Homo sapiens) (UniProt P78540).
T2 sequence (whole entry): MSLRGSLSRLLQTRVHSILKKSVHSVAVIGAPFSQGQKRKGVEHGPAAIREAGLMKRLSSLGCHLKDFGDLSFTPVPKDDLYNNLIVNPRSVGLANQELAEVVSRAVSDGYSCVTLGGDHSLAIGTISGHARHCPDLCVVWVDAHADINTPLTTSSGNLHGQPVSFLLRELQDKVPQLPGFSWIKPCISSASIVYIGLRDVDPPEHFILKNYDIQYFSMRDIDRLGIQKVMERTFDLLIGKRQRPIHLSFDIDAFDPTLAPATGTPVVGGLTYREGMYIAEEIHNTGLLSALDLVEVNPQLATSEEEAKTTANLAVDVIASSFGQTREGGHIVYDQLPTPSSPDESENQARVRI
Briefly: in vitro enzyme assay to detect the production of urea directly proportional to the activity of Arginase II. Further: in the data most compounds retested in dose-response had high values. The class given is functional. The conditions noted are these: 33.3 µM.

Assay [7] deals with T3, Proteasome subunit beta (Trypanosoma cruzi) (UniProt O96673).
T3 sequence (whole entry): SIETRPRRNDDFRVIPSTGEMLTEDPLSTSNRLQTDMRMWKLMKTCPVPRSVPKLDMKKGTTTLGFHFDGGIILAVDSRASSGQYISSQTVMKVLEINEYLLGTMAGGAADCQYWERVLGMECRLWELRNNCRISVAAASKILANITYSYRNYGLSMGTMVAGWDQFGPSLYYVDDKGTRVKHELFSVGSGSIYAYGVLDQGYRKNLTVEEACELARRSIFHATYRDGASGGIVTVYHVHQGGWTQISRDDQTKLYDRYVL
Kind of assay: Trypanosoma cruzi proteasome chymotrypsin-like activity (TcProtChymo) assay. Further: in the data most compounds retested in dose-response had high values. Type of assay: functional. The conditions noted are these: 9.37 µM.

The species entered for assay [8] is Homo sapiens. Briefly: To identify inhibition of the IFN signalling (Jak-Stat) pathway via expression of an eGFP reporter gene under the control of an IFN-stimulated response element (ISRE) containing MxA promoter. The conditions noted are these: 30 µM. The class given is functional.
Assay [9] addresses T4, Tyrosyl-tRNA synthetase, putative (Trypanosoma cruzi (strain CL Brener)) (UniProt Q4DSP6).
T4 sequence (whole entry): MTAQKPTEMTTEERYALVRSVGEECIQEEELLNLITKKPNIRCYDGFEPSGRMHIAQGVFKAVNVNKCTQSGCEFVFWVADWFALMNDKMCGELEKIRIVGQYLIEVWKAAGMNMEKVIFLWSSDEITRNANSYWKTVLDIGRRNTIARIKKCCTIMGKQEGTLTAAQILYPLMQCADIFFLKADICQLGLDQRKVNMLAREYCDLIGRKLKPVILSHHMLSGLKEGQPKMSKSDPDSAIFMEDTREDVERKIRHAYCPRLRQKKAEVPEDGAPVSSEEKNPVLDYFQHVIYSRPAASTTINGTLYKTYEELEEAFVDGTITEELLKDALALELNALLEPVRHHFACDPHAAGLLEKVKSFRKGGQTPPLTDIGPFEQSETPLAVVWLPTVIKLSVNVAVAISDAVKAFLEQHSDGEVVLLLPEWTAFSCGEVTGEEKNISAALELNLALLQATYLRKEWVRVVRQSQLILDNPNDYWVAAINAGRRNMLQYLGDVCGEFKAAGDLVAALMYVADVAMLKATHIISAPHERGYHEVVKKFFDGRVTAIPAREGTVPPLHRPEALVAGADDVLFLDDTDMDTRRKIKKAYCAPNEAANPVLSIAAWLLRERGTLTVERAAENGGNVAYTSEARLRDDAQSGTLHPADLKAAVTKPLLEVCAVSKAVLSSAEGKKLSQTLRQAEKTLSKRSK
Briefly: Trypanosoma cruzi tyrosyl tRNA synthetase (TcYRS) _High Tyrosine SOP. Further: in the data most compounds retested in dose-response had high values. Type of assay: functional. The conditions noted are these: 30 µM.

In assay [10] the target is T4, Tyrosyl-tRNA synthetase, putative (Trypanosoma cruzi (strain CL Brener)). Kind of assay: Trypanosoma cruzi tyrosyl tRNA synthetase (TcYRS) SOP. The conditions noted are these: 30 µM. The class given is functional.
The target of assay [11] is Chromo domain-containing protein 1 (Saccharomyces cerevisiae (strain ATCC 204508 / S288c) (Baker's yeast)) (UniProt P32657). Briefly: ScCHD-1 Enzyme Inhibition Assay. Further: in the data most compounds retested in dose-response had high values. The conditions noted are these: 30 µM. The class given is functional.
Chain of Chromo domain-containing protein 1 (Saccharomyces cerevisiae (strain ATCC 204508 / S288c) (Baker's yeast)) (P32657 whole entry, the tested form may be a part): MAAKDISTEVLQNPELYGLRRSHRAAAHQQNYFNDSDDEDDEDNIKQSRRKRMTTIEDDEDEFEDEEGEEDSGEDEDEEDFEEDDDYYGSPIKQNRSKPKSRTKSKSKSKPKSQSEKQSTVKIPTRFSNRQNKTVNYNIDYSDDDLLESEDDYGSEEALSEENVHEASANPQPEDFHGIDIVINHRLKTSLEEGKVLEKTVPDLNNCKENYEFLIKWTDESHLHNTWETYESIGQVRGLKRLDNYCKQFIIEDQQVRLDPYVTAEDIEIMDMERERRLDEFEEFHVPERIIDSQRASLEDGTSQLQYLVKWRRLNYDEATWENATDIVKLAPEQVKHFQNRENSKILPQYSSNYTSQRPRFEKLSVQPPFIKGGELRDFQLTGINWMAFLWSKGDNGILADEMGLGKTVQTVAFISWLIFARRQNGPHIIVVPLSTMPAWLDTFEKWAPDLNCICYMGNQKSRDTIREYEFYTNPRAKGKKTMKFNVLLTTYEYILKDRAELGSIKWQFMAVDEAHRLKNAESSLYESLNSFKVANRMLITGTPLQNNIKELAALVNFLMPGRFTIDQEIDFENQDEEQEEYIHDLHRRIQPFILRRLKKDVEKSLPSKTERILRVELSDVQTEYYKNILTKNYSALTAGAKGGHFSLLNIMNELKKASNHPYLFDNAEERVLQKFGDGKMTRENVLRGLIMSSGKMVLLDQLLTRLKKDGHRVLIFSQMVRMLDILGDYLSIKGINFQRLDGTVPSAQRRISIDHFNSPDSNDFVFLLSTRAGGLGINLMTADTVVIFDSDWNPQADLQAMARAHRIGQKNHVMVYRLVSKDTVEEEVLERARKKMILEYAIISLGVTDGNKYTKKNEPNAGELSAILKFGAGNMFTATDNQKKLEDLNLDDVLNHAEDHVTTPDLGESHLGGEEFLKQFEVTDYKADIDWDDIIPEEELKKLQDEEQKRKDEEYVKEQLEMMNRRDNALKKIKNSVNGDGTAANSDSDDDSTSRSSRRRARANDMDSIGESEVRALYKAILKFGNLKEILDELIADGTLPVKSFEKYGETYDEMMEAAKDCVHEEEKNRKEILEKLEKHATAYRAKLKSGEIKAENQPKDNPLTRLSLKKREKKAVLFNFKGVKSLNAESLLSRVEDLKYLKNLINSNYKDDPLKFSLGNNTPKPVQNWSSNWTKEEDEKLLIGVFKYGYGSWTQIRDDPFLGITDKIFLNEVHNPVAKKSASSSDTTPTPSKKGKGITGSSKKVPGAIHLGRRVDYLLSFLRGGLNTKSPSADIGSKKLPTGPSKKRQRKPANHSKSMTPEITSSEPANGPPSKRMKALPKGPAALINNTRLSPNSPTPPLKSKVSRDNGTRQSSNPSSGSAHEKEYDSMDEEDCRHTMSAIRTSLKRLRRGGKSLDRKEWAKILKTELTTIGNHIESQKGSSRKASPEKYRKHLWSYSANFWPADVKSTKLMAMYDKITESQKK

Chain of Sialic acid-binding Ig-like lectin 9 (Homo sapiens) (Q9Y336 whole entry): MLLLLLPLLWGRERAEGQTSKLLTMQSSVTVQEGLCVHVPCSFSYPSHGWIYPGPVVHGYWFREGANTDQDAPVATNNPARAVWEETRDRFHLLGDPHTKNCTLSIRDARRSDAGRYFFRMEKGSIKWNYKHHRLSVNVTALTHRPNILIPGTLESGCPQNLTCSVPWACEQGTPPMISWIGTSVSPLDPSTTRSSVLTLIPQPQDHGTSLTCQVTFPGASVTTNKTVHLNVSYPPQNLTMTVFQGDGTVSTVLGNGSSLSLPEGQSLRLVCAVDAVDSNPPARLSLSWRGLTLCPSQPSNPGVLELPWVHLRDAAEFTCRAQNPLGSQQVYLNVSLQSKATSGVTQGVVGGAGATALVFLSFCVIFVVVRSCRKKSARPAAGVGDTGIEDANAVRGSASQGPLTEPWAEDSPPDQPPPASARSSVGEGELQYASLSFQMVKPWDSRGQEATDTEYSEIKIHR
Chain of Protein translocase subunit SecA (Escherichia coli (strain K12)) (P10408 whole entry): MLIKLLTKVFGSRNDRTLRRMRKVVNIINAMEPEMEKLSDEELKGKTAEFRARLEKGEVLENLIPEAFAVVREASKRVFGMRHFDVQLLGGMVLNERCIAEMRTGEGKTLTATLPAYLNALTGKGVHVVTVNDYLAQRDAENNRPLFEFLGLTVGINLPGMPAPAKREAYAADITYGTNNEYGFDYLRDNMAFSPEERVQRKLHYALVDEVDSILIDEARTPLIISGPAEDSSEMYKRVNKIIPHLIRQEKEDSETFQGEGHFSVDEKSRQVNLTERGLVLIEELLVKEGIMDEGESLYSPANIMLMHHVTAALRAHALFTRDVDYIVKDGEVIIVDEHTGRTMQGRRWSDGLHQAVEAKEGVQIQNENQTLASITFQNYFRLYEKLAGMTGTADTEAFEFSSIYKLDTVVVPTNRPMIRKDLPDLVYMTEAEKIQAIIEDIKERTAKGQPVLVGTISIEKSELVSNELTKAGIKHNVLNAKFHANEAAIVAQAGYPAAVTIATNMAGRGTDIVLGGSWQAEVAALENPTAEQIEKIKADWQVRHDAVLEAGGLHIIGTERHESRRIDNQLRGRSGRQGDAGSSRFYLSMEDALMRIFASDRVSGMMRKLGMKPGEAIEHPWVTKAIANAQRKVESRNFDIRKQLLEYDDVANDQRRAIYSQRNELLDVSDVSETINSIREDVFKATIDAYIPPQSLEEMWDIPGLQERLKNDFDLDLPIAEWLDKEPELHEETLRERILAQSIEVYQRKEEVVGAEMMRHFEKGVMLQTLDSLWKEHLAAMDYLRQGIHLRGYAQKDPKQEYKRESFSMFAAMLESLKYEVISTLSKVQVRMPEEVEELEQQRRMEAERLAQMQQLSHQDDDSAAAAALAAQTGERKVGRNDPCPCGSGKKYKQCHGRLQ

In the case of `O=C(CCc1ccccc1)N1CCn2cc(Cn3cncn3)nc2C1`, the Percent Effect was -2.68% in assay [1]; 0% in assay [2]; 5.15% in [3]; 7.21% in assay [4]; -3.45% in [5]; -3.23% in assay [6]. For the same compound, the Percent Effect in assay [7] is 14.6%; in [8] it was 22.4%; in assay [9], 1.06%; in assay [10], -1.28%; in assay [11], 1.43%.

Consider `CCN(Cc1nc2c(cnn2C)c(=O)[nH]1)Cc1cccs1`, for which the Percent Effect in [1] is -4.13%; in assay [2] it was 15.6%; in [3] it was -1.29%; in [4] it was -13.1%; in assay [5], 4.6%; in assay [6], -10.3%. Besides, the Percent Effect in assay [7] was 15.3%; in [8], -0.846%; in [9], 7.62%; in assay [10], 25.9%; in assay [11] it was -21.1%.

Turning to `Cc1csc([C@@H]2C[C@@H]3CCN(C(=O)c4cc(C)on4)C[C@H]3O2)n1`, the Percent Effect in assay [1] is -3.41%; in assay [2], 20.8%; in assay [3], -1.54%; in assay [4], -4.81%; in assay [5] it was 4.04%; in [6], 5.81%. Besides, the Percent Effect in assay [7] is 11.7%; in assay [8], 12.7%; in assay [9], 4.23%; in assay [10], 16.7%; in [11], -9.47%.

Turning to `Cc1ccc(CN2CCCC3(COCCN(Cc4c[nH]nn4)C3)C2)o1` (stereo unspecified), the Percent Effect in [1] was -2.92%; in assay [2] it was 2.67%; in assay [3] it was 3.3%; in assay [4], 8.61%; in [5], 0.965%; in assay [6], -22.8%. The Percent Effect in [7] was 0.855%; in [8] it was 4.18%; in assay [9], 7.29%; in assay [10], 10%; in [11] it was -3.22%.

As to `Cc1cnn(CC2CCCN2CC(=O)N(C)CCC#N)c1` (stereo unspecified), the Percent Effect is -1.24% in assay [1]; -5.41% in assay [2]; -5.26% in assay [3]; 5.88% in assay [4]; -0.386% in assay [5]; -0.476% in assay [6]. The Percent Effect is 11.4% in assay [7]; -14.1% in assay [8]; -2.65% in assay [9]; -2.44% in assay [10]; 91.2% in assay [11].

Take `Cn1ccnc1N1CCN(C(=O)Cc2ccc(F)cc2)CC1`: the Percent Effect in [1] is -3.69%; in [2] it was 13%; in assay [3], 5.01%; in assay [4], 3.61%; in [5] it was 2.86%; in [6], 0.645%. The Percent Effect is 17.6% in assay [7]; 14.3% in [8]; 6.35% in [9]; 11.5% in assay [10]; -9.3% in assay [11].

For `CS(=O)(=O)NCC(=O)N1CCCC1c1noc(C2CC2)n1` (stereo unspecified), the Percent Effect in [1] was -3.88%; in assay [2], 16%; in assay [3], -6.02%; in assay [4], 25.8%; in [5], 4.19%; in assay [6], 41.1%. Moreover, the Percent Effect in assay [7] is 5.58%; in [8], 0.475%; in [9], 4.92%; in assay [10] it was 13.6%; in [11] it was -6.99%.

As for `NC(=O)CC1CCN(C(=O)CCOc2ccc(Cl)cc2)CC1`, the Percent Effect in assay [1] was -3.65%; in assay [2], 10.5%; in assay [3], 2.65%; in assay [4], 4.69%; in assay [5], 0.752%; in [6], -4.6%. The Percent Effect in assay [7] was 8.19%; in [8] it was 1.27%; in assay [9] it was 6.37%; in [10] it was 12.2%; in assay [11] it was -8.66%.

With `CN(C)CC(=O)N1C[C@@H]2CC[C@H](Oc3ccccc3Cl)[C@@H]2C1`, the Percent Effect in assay [1] is -5.55%; in assay [2], -4.05%; in assay [3], 9.46%; in [4], 5.31%; in [5], -2.17%; in assay [6], -3.48%. Further, the Percent Effect in assay [7] is -2.5%; in [8] it was 6.65%; in [9], -1.07%; in [10], 3.9%; in [11], 9.09%.

In the case of `CC(C)C(C(=O)N1CCC(N(C)c2cccnn2)CC1)n1cncn1` (stereo unspecified), the Percent Effect in [1] is -2.45%; in assay [2] it was 0%; in assay [3], -10.6%; in [4] it was 4.35%; in assay [5], -3.49%; in assay [6], 4.01%. The Percent Effect in assay [7] is 9.01%; in assay [8] it was 11.7%; in [9], -0.493%; in assay [10], 1.24%; in assay [11], 6.08%.

As to `Cc1nccn1C1CCCN(C(=O)c2ccc3c(c2)NC(=O)CO3)C1` (stereo unspecified), the Percent Effect is -3.38% in assay [1]; 2.7% in assay [2]; -9.28% in assay [3]; -2.15% in [4]; 4.43% in assay [5]; -1.2% in assay [6]. For the same compound, the Percent Effect in [7] was 14.1%; in assay [8] it was -3.11%; in assay [9], 6.4%; in assay [10], 16.1%; in assay [11] it was -9.9%.
